# This is one part of a sample in which hits are shown more often than they occur.
# Shiga inhibitor: Shiga toxin inhibition; Vero cells, Shiga toxin protein synthesis inhibition reporter; inhibition, % at 38.7 µM; 290,000 tested, 9.2% active; in the data active = inhibition mostly above about 28%, no sharp cut-off; inactive = mostly below about 43%; also: 0% is about no effect
# Cycloheximide cs: affects cycloheximide protein synthesis inhibition readout, counter-screen; cell reporter, cycloheximide protein synthesis inhibition counterscreen; max response, %; 300,000 tested, 12% active; AID 2314; in the data active = max response mostly above about 13%, no sharp cut-off; inactive = mostly below about 14%; also: read at 38.3 µM for the half of the compounds with a filed dose; 0% is about no effect
# Sm TGR block: S. mansoni TGR enzyme inhibition; 360,000 tested, 3% active; AID 485364; Potency, µM (doses to about 114 µM), without a hit: top-dose activity change, negative = inhibition, actives largely listed as inhibitors; Q962Y6; purified TGR, DTNB reduction, TNB absorbance 405 nm; also: potency is read from the fitted curve at half-maximal effect; % is scaled to controls: 0 for no effect and ±100 for the full control effect; nearly all actives have a fitted effect of over 60% in size
#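 First, TGR (20 nM dispensed) and NADPH were mixed with compound. Second, a 15 min room-temperature incubation followed. Third, further NADPH and then DTNB were added to start the reaction. Finally, TNB absorbance was monitored kinetically.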
# FBPA Giardia inh: inhibitors of Giardia lamblia fructose-1,6-bisphosphate aldolase | A8B2U2 | purified Giardia FBPA | Potency, µM (doses to about 59.6 µM), inactives show at the top dose activity, negative = inhibition, most hits filed as inhibitors | 290,000 tested, 0.71% active; also: potency is read from the fitted curve at half-maximal effect; % is scaled to controls: 0 for no effect and ±100 for the full control effect; nearly all actives have a fitted effect of over 55% in size
# Target sequence (A8B2U2 whole entry, looked up): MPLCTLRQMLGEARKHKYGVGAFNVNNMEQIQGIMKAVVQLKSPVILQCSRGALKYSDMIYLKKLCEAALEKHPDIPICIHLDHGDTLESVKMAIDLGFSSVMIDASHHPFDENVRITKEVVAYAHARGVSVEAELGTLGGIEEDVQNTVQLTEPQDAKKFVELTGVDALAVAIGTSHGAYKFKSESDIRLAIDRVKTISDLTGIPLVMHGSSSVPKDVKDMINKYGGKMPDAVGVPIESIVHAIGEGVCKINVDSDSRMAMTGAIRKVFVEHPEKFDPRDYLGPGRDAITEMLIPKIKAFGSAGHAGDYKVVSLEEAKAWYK
#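 40 nM FBPA preincubated 10 min at RT with compound (up to 57.5 uM final), then substrate plus GAPDH/TPI/NAD/arsenate coupling and diaphorase/resazurin added. Fluorescence read after 20 min at RT, 525/598 nm.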
# TbPYK inhibitor: T. brucei pyruvate kinase inhibition; TbPYK enzyme, Kinase-Glo Plus ATP luminescence, 45 min; Potency, µM (highest dose often 76.8 µM), for inactives: at the top dose activity, negative = inhibition, hits mostly inhibitors; 410,000 tested, 0.12% active; AID 624173; also: potency is read from the fitted curve at half-maximal effect; % is scaled to controls: 0 for no effect and ±100 for the full control effect; nearly all actives have a fitted effect of over 50% in size
#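 Assay buffer: 50 mM TEA pH 7.2, 100 mM KCl, 10 mM MgCl2, 0.05% BSA, 0.01% Tween-20. Pyruvate kinase from T. brucei plus substrate met compound, then ADP (130 uM final). Luminescence was read post 45 min RT.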
# LmPK inhibitor: inhibitors of Leishmania mexicana pyruvate kinase | Q27686 | purified LmPK, Kinase-Glo ATP luminescence, 1 h | Potency, µM (top dose mostly 57.5 µM), without a hit: at the highest dose activity change, negative = inhibition, most hits filed as inhibitors | 290,000 tested, 0.37% active | AID 1721; also: potency is read from the fitted curve at half-maximal effect; % is scaled to controls: 0 for no effect and ±100 for the full control effect
#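 0.1 nM LmPK, 0.5 mM PEP, 0.1 mM ADP; 50 mM imidazole pH 7.2, 7 mM MgCl2, 50 mM KCl; 1 h RT. Kinase-Glo luminescence readout, normalized to no-enzyme (full inhibition) and uninhibited wells.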
# Numbers without * were called inactive; ? = inconclusive; · = no result given; + = active, no number. Unless noted, calls follow the shape of the dose curve; as a rule, active = well fitted curve in the direction sought with a large enough effect; inconclusive = small, poorly fitted or top-dose-only effect, or another doubt; inactive = no such curve, though single readings can be large; an effect the other way counts as inactive or inconclusive.
SMILES,Shiga inhibitor,Cycloheximide cs,Sm TGR block,FBPA Giardia inh,TbPYK inhibitor,LmPK inhibitor
COc1cccc(C(=O)N2CCCc3ccccc32)c1,23,2,5%,-5%,-3%,3%
Cc1ccc(NC(=O)Nc2nnc(N3CCCC3)s2)cc1C,·,·,-7%,·,3%,·
CCOCCc1nn2c(=O)cc(COC(=O)c3ccccc3OC)nc2s1,·,·,-4%,·,-2%,·
COc1cccc(C(=O)CN2CCN(S(=O)(=O)c3ccc(Cl)cc3)CC2)c1,·,·,22µM*,·,-5%,·
Cc1cc(-c2cc(-c3ccc(Cl)cc3)on2)nc(NC2CCCC2)n1,-7,3,1%,2%,-10%,5%
CC(C)OC(=O)/C(=C/c1ccc2c(c1)c1ccccc1n2C)NC(=O)c1ccccc1,53*,20*,-13%,-1%,2%,-1%
COc1cccc(C(=O)N/N=C/C(Br)=C/c2ccccc2)c1,114*,52*,-10%,-12%,15%,-1%
Cc1cc2c(=O)n(Cc3ccco3)c(SCC(=O)c3ccc(Cl)s3)nc2s1,29,16*,?,-4%,-14%,1%
COc1ccc(Cl)cc1NC(=O)C1CCN(S(=O)(=O)c2ccc(F)cc2)CC1,·,·,-1%,·,3%,·
O=C(NCC(O)c1ccccc1)c1ccccc1 (stereo not given),60*,32*,24%,-2%,1%,-16%
Fc1cccc(CSc2nc3ccncc3[nH]2)c1,50*,32*,-1%,-3%,-2%,-15%
COC(=O)c1ccc(C(=O)OC)c(NC(=O)c2cc3nc(-c4ccc(C)cc4)cc(C(F)(F)F)n3n2)c1,·,·,1%,·,-1%,·
N=C1S/C(=C\c2cn[nH]c2-c2ccc(F)cc2)C(=O)N1c1ccccc1F,-3,20*,-8%,5%,1%,3%
Cc1ccc(C(=O)N/C(=C\c2ccc(-c3ccccc3[N+](=O)[O-])o2)C(=O)NCCN(C)C)cc1,18,13*,1.4µM*,5µM*,-1%,-9%
CCOC(=O)c1c(C)[nH]c(C)c1S(=O)(=O)N1CCC(C(=O)NCc2cccc(C)c2)CC1,·,·,2%,·,4%,·
O=C(Nc1ccc2oc(-c3ccc4ccccc4c3)nc2c1)c1cc(Cl)ccc1Cl,·,·,3%,·,-3%,·
CCOC1=C2[C@H](c3ccc(CC)cc3)N(S(=O)(=O)c3ccc(C)cc3)C[C@H]2n2c(=O)n(-c3ccccc3)c(=O)n2C1,·,·,·,·,4%,·
CCN1CCN(C(c2cccc(F)c2)c2c(O)cc(C)n(Cc3ccco3)c2=O)CC1 (stereo not given),·,·,5µM*,·,5%,·
CCc1ccc(NC(=S)NCc2ccccc2)cc1,142*,34*,-18%,-1%,4%,1%
O=C(CSc1nnc(NC(=O)c2c(F)cccc2F)s1)Nc1ccccc1F,7,6,1%,-2%,0%,1%
O=C(Nc1ccc(O)cc1)c1c(O)c2c([nH]c1=O)CCCC2,146*,44*,-1%,0%,0%,7%
CC1CCc2c(sc(NC(=O)CSc3nnc(-c4ccccc4)o3)c2C#N)C1 (stereo not given),+,23*,-2%,-16%,5%,1%
CC(=O)Nc1ccccc1NS(=O)(=O)c1ccccc1NO,3,-1,·,·,·,·
CN1C(=O)C2(NC(=O)c3ccccc3N2C)c2ccccc21 (stereo not given),-5,-2,-15%,0%,7%,-1%
COc1ccc(C(=O)n2c(SC)nc3cc4c(cc32)OCCO4)cc1,52*,49*,14%,0%,-1%,3%
SMILES,Shiga inhibitor,Cycloheximide cs,Sm TGR block,FBPA Giardia inh,TbPYK inhibitor,LmPK inhibitor
CCOC(=O)c1c(-c2ccc(C)cc2)csc1NC(=O)c1cc2ccccc2oc1=O,-4,-6,14µM*,-12%,-7%,-10%
O=C(c1ccc(N2CCCS2(=O)=O)cc1)N1CCN(c2ccccc2)CC1,15,0,-2%,16%,1%,-1%
COC(=O)c1ccc(-n2cc(-c3ccc(OC)cc3)[nH]c2=S)cc1,51,7,3%,-3%,-38%,-7%
COc1ccc(C2CC(=O)Oc3c(C(CCN4CCCC(C)C4)c4cc(OC)c(OC)c(OC)c4)c(OC)cc(OC)c32)cc1 (stereo not given),-7,-6,·,1%,·,·
CCCOc1ccc(/C=N/NC(=O)c2c(-c3ccccc3)noc2C)cc1OC,-5,-2,1%,·,·,5%
Cc1ccc(S(=O)(=O)NCCC(=O)NNC(=O)c2ccccc2O)cc1C,·,·,-2%,·,-3%,·
CCCc1nnc(NC(=O)Nc2ccc(OC)cc2)s1,39,24*,3%,5%,-1%,6%
O=C(Cn1c(=O)sc2ccccc21)NCc1ccccn1,54*,18*,-1%,1%,-1%,0%
COc1ccc(NC2CC(=O)N(c3cc([N+](=O)[O-])ccc3C)C2=O)cc1 (stereo not given),-10,-1,40µM*,0%,1%,-3%
CC(C)(C)NC(=S)Nc1cccc(C(F)(F)F)c1,4,8,1%,-23%,-1%,3%
O=C(Nc1ccccc1O)c1ccccc1O,53*,32*,-30%,-6%,4%,-7%
C/C(=N\NC(N)=S)c1ccc(Cl)s1,-2,-2,6%,0%,-19%,-11%
O=C(OCC(=O)N1CCc2ccccc21)c1ccc[n+]([O-])c1,-4,-6,21%,0%,-7%,-4%
O=c1[nH]c(=S)[nH]c(O)c1N=Nc1ccc2c(c1)OCO2,46*,23*,2%,-6%,-16%,?
CCOC(=O)c1cccc(OCC(O)CNCCOc2ccccc2F)c1 (stereo not given),-4,-3,-16%,?,-2%,-6%
CCN(CC)c1ccc(C=C2C(=O)OC3(CCCCC3)OC2=O)cc1,-5,8,-15%,-7%,-5%,3%
CSc1ccc(CN2CCC(n3nccc3NC(=O)CCCc3ccccc3)CC2)cc1,1,2,-4%,·,3%,0%
CSc1nnc(NC(=O)c2ccc(S(=O)(=O)N(C)C)cc2)s1,28*,25*,-1%,7%,-25%,?
Clc1cccc(OCCN2CCOCC2)c1,8,-4,8%,?,0%,0%
Cc1cccc2cc(C(c3nnnn3CC3CCCO3)N3CCCc4ccccc43)c(=O)[nH]c12 (stereo not given),30,-3,-13%,-9%,3%,1%
Cc1ccc(NC(=O)CNC(=O)Cc2cccc3ccccc23)c(O)c1,·,·,7%,·,0%,·

# From PubChem
